RORgamma inh: qHTS for inhibitors of ROR gamma transcriptional activity; Nuclear receptor ROR-gamma (Mus musculus), P51450; Drosophila S2 Gal4-RORgamma UAS-luciferase reporter, 20 h; Potency, µM (series often up to 53.6 µM), without a hit: at the top dose activity change, negative = inhibition, hits mostly inhibitors; hit rate 5.4% among 310,000; also: potency is read from the fitted curve at half-maximal effect; nearly all actives have a fitted effect of over 60% in size
Target sequence (P51450 whole entry, looked up, the tested form may be a part): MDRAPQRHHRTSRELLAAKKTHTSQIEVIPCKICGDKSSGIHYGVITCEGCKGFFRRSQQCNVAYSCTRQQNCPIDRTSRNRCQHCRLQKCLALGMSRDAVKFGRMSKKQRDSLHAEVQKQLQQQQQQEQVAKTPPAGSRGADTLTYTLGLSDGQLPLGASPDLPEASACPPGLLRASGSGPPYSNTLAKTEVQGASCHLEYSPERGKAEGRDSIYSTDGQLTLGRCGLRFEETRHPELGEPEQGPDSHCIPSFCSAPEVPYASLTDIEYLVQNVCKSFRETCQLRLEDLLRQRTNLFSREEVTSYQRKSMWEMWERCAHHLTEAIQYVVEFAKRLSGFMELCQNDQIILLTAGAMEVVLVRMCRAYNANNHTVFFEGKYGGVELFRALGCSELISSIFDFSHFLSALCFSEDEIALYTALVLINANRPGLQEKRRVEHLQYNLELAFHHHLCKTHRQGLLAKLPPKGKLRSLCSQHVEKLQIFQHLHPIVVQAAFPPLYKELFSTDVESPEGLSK
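Schneider cells (Drosophila), stable Gal4 DBD–ROR gamma + UAS-luc; 1 hr cmpd preincubation; Cu2+ induction 700 uM final; 20 hr ambient; luminescence.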
FBPA coupling cs: qHTS Assay for Inhibitors of Fructose-1,6-bisphosphate Aldolase from Giardia Lamblia: Coupling assay counterscreen. hit rate 0.67% among 290,000. activity change, negative = inhibition, % at 58.2 µM, hits read low. coupling enzyme system counterscreen, AmpLite Red fluorescence; in the data active = activity change below about -30%
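Activity here indicates interference with the coupling reaction, not aldolase inhibition. Compounds at 57.5 uM final met coupling enzymes for 10 min at RT; substrate and AmpLite Red detection followed, with a 525/598 nm fluorescence read after 20 min.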
ELG1 DNA repair: qHTS screen for small molecules that inhibit ELG1-dependent DNA repair in human embryonic kidney (HEK293T) cells expressing luciferase-tagged ELG1. Potency, µM (series often up to 46.1 µM), without a hit: at the top dose activity change, negative = inhibition, usual class: inhibitors. hit rate 2.3% among 330,000. HEK293T ELG1-luciferase reporter, luminescence, 16 h; DNA damage induced by 5-fluorouridine; also: potency is read from the fitted curve at half-maximal effect; nearly all actives have a fitted effect of over 55% in size
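HEK293T cells expressing luciferase-tagged ELG1 (2,000/well) received 5-Fluorouridine plus compound or DMSO for 16 hr at 37 °C. Luciferase was read by ONE-Glo luminescence after 30 min at room temperature.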
TSHR antagonist: Antagonists of the Thyroid Stimulating Hormone Receptor: HTS campaign. Thyrotropin receptor (Homo sapiens), P16473. TSHR-expressing cells, TSH-stimulated cAMP HTRF, 2 h; hits give low values. activity change, negative = inhibition, % at 11.5 µM. hit rate 0.2% among 330,000. AID 504810, 2011;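 active = activity change below a set negative limit, meaning inhibition stronger than a set level, cut at about -70% in these data; inconclusive = activity change between two set negative limits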
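Cell-based HTRF cAMP assay; TSHR cells + compound, TSH EC80 (4nM final), 2 h, 37 deg C. Lysis with anti-cAMP cryptate and cAMP-d2, 30 min RT, read 665/620 nm.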
Gal4-VP16 FLuc: VP16 counterscreen qHTS for inhibitors of ROR gamma transcriptional activity; Drosophila S2 Gal4-VP16 UAS-luciferase, luminescence, 20 h; Potency, µM (doses to about 53.6 µM), for the others: at the highest dose activity, negative = inhibition, actives largely listed as inhibitors; hit rate 3.5% among 310,000;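 also: Gal4-VP16 expression switched on by copper sulfate through the metallothionein promoter; potency is read from the fitted curve at half-maximal effect; nearly all actives have a fitted effect of over 50% in size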
Active calls of the source: *; ? = inconclusive; . = not tested or not shown; [ ] = dose if it differs, or a comment. Most compounds without a hit are left out; they make up all but 8% or so of the library. Unless noted, calls follow the shape of the dose curve; as a rule, active = well fitted curve in the direction sought with a large enough effect; inconclusive = small, poorly fitted or top-dose-only effect, or another doubt; inactive = no such curve, though single readings can be large; an effect the other way counts as inactive or inconclusive. % is scaled to controls: 0 for no effect and ±100 for the full control effect.

SMILES	RORgamma inh	FBPA coupling cs	ELG1 DNA repair	TSHR antagonist	Gal4-VP16 FLuc
NC(=S)NS(=O)(=O)c1ccc(N)cc1	8.7%	.	.	.	-0.7%
O=C1CSc2ccc(C(=O)Nc3cccc(S(=O)(=O)Nc4ccc(Br)cc4)c3)cc2N1	15.8µM*	3.8	13µM*	?	10µM*
CC1CCCCN1C(=S)NC(=O)c1cccs1 (stereo unspecified)	0.708µM*	0.1	1.5%	-2.5	2.82µM*
CCC1=NN(C(=O)COc2ccccc2)C(O)(c2ccc(Br)cc2)C1 (stereo unspecified)	-11.6%	-1.4	?	42.2	-11.6%
CCNc1nc(SCCOc2ccc(Br)cc2)nc(N(C)C)n1	-73.2%	-1.8	?	-20.7	?
Oc1ccc(Nc2nc(-c3ccccc3)nc3ccccc23)cc1	3.2%	0.8	?	2.2	-2.4%
Cc1ccc(OS(=O)(=O)c2ccccc2)c(/C=N/N=C2\NC(=O)C(C)S2)c1 (stereo unspecified)	8.91µM*	1.0	2.0%	-2.7	15.8µM*
C[C@]12c3[nH]c4ccccc4c3CCN1C(=O)C(CC(=O)NCCc1ccccn1)C[C@@H]2C(=O)N1CCOCC1 (stereo partly specified)	.	.	14.7%	2.9	.
CCC1CCCCN1C(=O)COC(=O)CN(C)S(=O)(=O)c1ccc(NC(C)=O)cc1 (stereo unspecified)	.	.	24.2%	-2.9	.
COc1cccc(OCC(=O)NNC(=S)Nc2ccc(Cl)cc2Cl)c1	15.8µM*	3.3	-4.1%	-4.9	-8.4%
Cc1ccc(-c2n[nH]c(=S)n2/N=C/c2sccc2C)cc1	?	-0.2	0.0%	-3.1	-2.4%
Cc1nc(N2CCOCC2)c2nc(-c3ccccc3)n(CCN3CCOCC3)c2n1	-8.9%	2.0	.	.	4.8%
CC(O)CN(CCN(CC(C)O)CC(C)O)CC(C)O (stereo unspecified)	3.5%	.	.	.	0.6%
CC1=C(C(=O)OCc2ccccc2)C(c2ccc(Cl)cc2)NC(=O)N1CCCC(=O)O (stereo unspecified)	15.8µM*	3.4	-11.4%	-17.5	7.6%
CCCn1nc(C(=O)Nc2cc(S(=O)(=O)Nc3ccc(OC)cc3)ccc2O)c2ccccc2c1=O	.	.	16.4µM*	?	.
CC(C)CCn1cnc2c(oc3nc4c(cc32)CCCC4)c1=O	10µM*	1.5	?	-8.8	?
COc1ccc(CN2CC[C@@H](N3CCOCC3)[C@H](O)C2)cc1F	-46.3%	1.4	0.5%	8.6	1.3%
COc1ccc(S(=O)(=O)N2CCN(C3CCCC(C)C3)CC2)cc1 (stereo unspecified)	-7.7%	-0.2	1.6%	-8.7	-15.3%
CCOC(=O)c1ccc(NC(=O)NCc2cccnc2)cc1	?	-0.2	-18.5%	-3.7	-7.2%
CN(C)S(=O)(=O)N(CC(=O)Nc1ccc(F)c(F)c1)c1ccccc1	18.9%	1.6	3.2%	2.4	7.7%
Cc1nc(SCC(=O)c2cccc([N+](=O)[O-])c2)n[nH]1	12.6µM*	3.9	-2.3%	20.2	?
Cc1noc(C)c1CSCC(=O)NCCN1C(=O)S/C(=C\c2ccccc2F)C1=O	.	.	-11.9%	-2.9	.
CCC(=O)NC(c1ccc([N+](=O)[O-])cc1)c1c(O)ccc2ccccc12 (stereo unspecified)	?	-4.3	-7.6%	2.7	11.2µM*
CCCCc1ccc(NC(=S)NCCc2ccc(S(N)(=O)=O)cc2)cc1	?	0.3	?	-1.4	8.91µM*
Cc1cc(C)c2nc(N3CCCC(C(=O)NC4CCCC4)C3)sc2c1 (stereo unspecified)	4.3%	-1.8	?	15.2	4.3%
SMILES	RORgamma inh	FBPA coupling cs	ELG1 DNA repair	TSHR antagonist	Gal4-VP16 FLuc
O=C(O)c1ccccc1Cl	-0.7%	.	.	.	5.1%
Cc1cc(C)c2c(=O)n(CC(=O)Nc3ccc(Cl)cc3)sc2n1	?	5.8	19.6%	-2.9	12.6µM*
COC(=O)CCC(=O)OC1(C)C(=O)C=C2C=C(C3CC3)N(CCc3ccccn3)C=C2C1=O (stereo unspecified)	5.2%	-48.7*	11.9%	-0.4	-4.9%
CC12CC(NC(=O)N1c1cccc(C(=O)N3CCCCC3)c1)c1ccccc1O2 (stereo unspecified)	19.2%	.	-7.4%	8.1	1.6%
COc1ccc(-n2cc(CNCCCn3ccnc3)c(-c3cccc(F)c3)n2)cc1	11.2µM*	5.3	-2.7%	9.3	31.6µM*
Cc1cc(C(=O)COc2cccnc2[N+](=O)[O-])c(C)n1Cc1cccs1	9.2%	-3.8	6.2%	-14.8	-2.6%
Cc1cc(C)nc(SCc2nc3ccccc3n2C)n1	-15.7%	1.7	?	-8.8	?
Cc1ccc2c(c1)cc(CN(Cc1cccnc1)C(=O)c1ccccc1)c1nnnn12	8.3%	5.5	?	-8.3	-5.2%
Cc1ccc(C)c(N2N=C(C(=O)Nc3ccccc3N3CCOCC3)CCC2=O)c1	.	.	14.6µM*	-16.5	.
CC(C)c1cc(C(C)C)c(S(=O)(=O)Nc2cccc3cccnc23)c(C(C)C)c1	0.0501µM*	-10.4	.	.	-89.9%
Oc1ccc(O)c(Cc2nc3ccccc3[nH]2)c1	15.8µM*	-2.9	8.4%	-5.5	-29.4%
C/C(=N\NC(=O)c1ccoc1C)c1ccc(Cl)s1	11.2µM*	1.5	?	4.3	10µM*
CCCN1CCN(C(=O)Cn2nc(CC)n3c(cc4sccc43)c2=O)CC1	-31.8%	3.3	?	5.2	-2.4%
CCN(CC)CCNC(=O)c1ccc(NC(=O)c2cccc(S(=O)(=O)Nc3ccc(C)cc3)c2)cc1	-105.0%	-0.3	-3.4%	-0.6	15.8µM*
COc1ccc(CCn2c(SCC(=O)Nc3cc(C)on3)nc3ccsc3c2=O)cc1OC	1.9%	3.5	10.3µM*	-13.1	-9.4%
CC1(C)C(=O)CC[C@@]2(C)C1CC(O)[C@@]1(C)C3=CC(=O)OC(c4ccoc4)[C@]3(C)CCC21 (stereo partly specified)	13.3%	4.6	.	.	3.3%
COc1ccc(/C=N/Nc2nc(-c3ccc(Cl)cc3)cc(C(F)(F)F)n2)c(OC)c1	?	9.7	?	4.1	-1.9%
CC1=NN(C(=O)c2ccccc2C)C(O)(c2ccc(Cl)cc2)C1 (stereo unspecified)	6.31µM*	2.5	-6.5%	-0.1	7.94µM*
CCOC(=O)Cc1csc(NC(=O)c2cc(-c3ccncc3)nc3ccccc23)n1	.	.	?	-1.0	.
CCOCCCNC1=C(Cl)C(=O)c2ccccc2C1=O	-42.5%	-24.2	-24.3%	11.3	?
COc1ccccc1C(=O)Nc1cccc(NC(=O)c2ccccc2OC)n1	26.4%[1.91 µM]	0.7	?	5.6	1.7%
CCOc1ccc(NC(=S)NC(=O)c2c(Br)cnn2C)c([N+](=O)[O-])c1	?	0.1	24.3%	1.2	-0.6%
Cc1cccc(OCCNC(=S)NC(=O)c2cncc(Br)c2)c1	5.01µM*	-0.3	1.8%	-6.9	6.31µM*

Screening results (PubChem BioAssay)
